This is a sample that favours compounds with a hit; in the whole collection about 6.2% have one here.
HT1080 IDH1KD tx = qHTS for induction of synthetic lethality in tumor cells producing 2HG: qHTS for the HT-1080-IDH1KD cell line | HT-1080 IDH1 knockdown viability, ATP luminescence, 48 h | Potency, µM (top dose mostly 46.1 µM), without a hit: at the top dose activity, negative = toxicity, actives largely listed as cytotoxic | 360,000 compounds, 2% hits;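 further: 0% = DMSO wells and -100% = cell-free medium wells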
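Assay cells: HT-1080 with IDH1 knockdown, 750 per well, RPMI/5% FBS. Exposure: 48 h at 37 °C following 2 h pre-incubation. Read: CellTiter-Glo luminescence; fitted concentration-response, curve class assigned.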
KB-3-1 cytotox = qHTS assay for MDR1-selective chemotherapeutics: Primary screen using the parental adenocarcinoma cell KB-3-1; KB-3-1 viability, CellTiter-Glo ATP luminescence, 72 h; Potency, µM (highest dose often 46.1 µM), usual class: cytotoxic; 400,000 compounds, 1.4% hits; further: on the % scale 0 is the no-effect control and ±100 the full control effect; nearly all actives have a fitted effect of over 60% in size
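Luminescent ATP read-out (CellTiter-Glo) measures survival of drug-naive KB-3-1 cells after 72 h compound exposure at 37 °C. Titration series was screened from lowest to highest concentration, with DMSO vehicle plates as background controls.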
KB-V1 MDR tox = qHTS assay for MDR1-selective chemotherapeutics: Primary screen using the drug-selected MDR subline cells KB-V1; KB-V1 MDR cells viability, CellTiter-Glo, 72 h; Potency, µM (doses to about 46.1 µM), usual class: cytotoxic; 400,000 compounds, 3.4% hits; further: on the % scale 0 is the no-effect control and ±100 the full control effect; nearly all actives have a fitted effect of over 60% in size
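Drug-selected KB-V1 cells, grown in DMEM lacking phenol red with 10% FBS, receive compound titrations; after three days at 37 degrees C, surviving cell ATP is quantified by CellTiter-Glo luminescence and responses normalized and curve-fitted.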
HT1080-NT tox = qHTS for induction of synthetic lethality in tumor cells producing 2HG: qHTS for the HT-1080-NT fibrosarcoma cell line; 360,000 compounds, 1.6% hits; HT-1080-NT fibrosarcoma viability, CellTiter-Glo ATP luminescence, 48 h; Potency, µM (series often up to 46.1 µM), for the others: at the top dose activity, negative = less viability, actives largely listed as cytotoxic;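 further: NT is the 2HG producing partner of a matched IDH1 knockdown line; 0% = DMSO-treated cells and -100% = media-only wells without cells; nearly all actives have a fitted effect of over 55% in size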
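Viability of the 2HG-overproducing fibrosarcoma line after 48 hours of compound exposure at 37 degrees C was determined by luminescence with CellTiter-Glo, and concentration-effect curves were then fitted and categorized.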
ATXN2 expr inh = Primary qHTS for Inhibitors of ATXN expression. HEK-293 ATXN2-luciferase reporter, luminescence, 24 h. Potency, µM (series often up to 57 µM), for the others: at the top dose activity change, negative = inhibition, actives largely listed as inhibitors. 360,000 compounds, 0.72% hits. AID 1745845, 2022; further: on the % scale 0 is the no-effect control and ±100 the full control effect; nearly all actives have a fitted effect of over 55% in size
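qHTS (up to 57 uM final) was run with 24 h compound exposure of reporter cells at 37 °C. Each well was multiplexed: SteadyGlo luminescence measured ATXN2-luciferase expression after a fluorogenic Gly-Phe-AFC viability readout (25 uM final).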
S2 tox = Viability Counterscreen for Primary qHTS for Inhibitors of ATXN expression. S2 cells (HEK-293 line with an ATXN2-luciferase reporter) viability, CellTiter-Fluor protease fluorescence, 24 h. Potency, µM (highest dose often 56.7 µM), hits mostly cytotoxic. 400,000 compounds, 0.49% hits; further: nearly all actives have a fitted effect of over 40% in size
Starred values were filed as active, the others as inactive; i = inactive; ? = inconclusive; · = not tested or not shown; [ ] = dose if it differs, or a comment. The call rests on the fitted dose curve; in most records, active means well fitted curve in the direction sought with a large enough effect; inconclusive means small, poorly fitted or top-dose-only effect, or another doubt; inactive means no such curve, though single readings can be large; an effect the other way counts as inactive or inconclusive. Potency means the concentration at half of the fitted maximal effect.

SMILES	HT1080 IDH1KD tx	KB-3-1 cytotox	KB-V1 MDR tox	HT1080-NT tox	ATXN2 expr inh	S2 tox
CC(CCc1ccccc1)NC(=O)c1ccc(C(=O)NC(C)CCc2ccccc2)cc1 (stereo not given)	?	i	i	?	6.31µM*	?
COC(=O)c1ccc(NC(=O)Cc2coc3cc(C)ccc23)cc1	·	i	i	·	-16.1%	i
O=C(CCCN1C(=O)S/C(=C\C=C\c2ccccc2)C1=O)Nc1ccc(O)cc1	20.6µM*	i	i	?	5.1%	?
Cc1ccccc1OCC(=O)Nc1nnc(S(=O)(=O)N2CCCCCC2)s1	·	i	i	·	9.0%	i
CNc1nc(Nc2ccc(Br)cc2)nc(N)c1[N+](=O)[O-]	?	0.731µM*	?	?	26.2%	i
CC1CCN(S(=O)(=O)c2ccc3c(ccc(=O)n3CC(=O)Nc3cccc(F)c3)c2)CC1	·	i	?	·	-9.4%	i
Cc1cc(C)c2nc(C)cc(Nc3ccc(C(=O)N4CCOCC4)cc3)c2c1	-4.0%	i	i	-0.9%	-4.8%	i
Cc1ccc(-n2nnnc2SCC(=O)Nc2sccc2C#N)cc1	-10.4%	i	18.4µM*	-5.8%	3.2%	i
O=C(NCCCO)c1c(O)c2cccc3c2n(c1=O)CCC3	-14.8%	5.8µM*	11.6µM*	-8.1%	-0.3%	i
COc1ccc(CCNC(=O)C(C)n2nc(C)c3c(C)n(-c4ccc(C)cc4)nc3c2=O)c(OC)c1 (stereo not given)	-25.3%	i	i	20.6µM*	?	?
O=C(N/N=C/c1cn(-c2cccs2)nc1-c1ccccc1)c1ccccc1O	20.6µM*	i	?	?	0.0%	?
O=C(Nc1ccc2c(c1)OCCO2)C1CCN(S(=O)(=O)c2ccccc2)CC1	-0.6%	i	i	-14.6%	-6.7%	i
Cc1ccc(-c2nc(-c3cc4cc(Cl)ccc4oc3=O)sc2C)cc1	·	?	i	·	·	·
COc1ccc(-c2nc(NC(=O)c3n[nH]c(=O)c4ccccc34)sc2C)cc1	-9.8%	?	8.2µM*	-3.2%	0.1%	i
COc1ccc(C=CC(=O)c2ccc3cc(OC)c(OC)cc3c2)cc1OC	?	?	i	-23.6%	·	·
O=C(Nc1ccc(F)c(F)c1)c1ccc(-n2cncn2)c([N+](=O)[O-])c1	-5.5%	i	i	-4.6%	-29.0%	i
CC(C)C(=O)N1CCN(c2c(Cl)cccc2[N+](=O)[O-])CC1	8.8%	?	14.6µM*	16.0%	0.5%	i
CCOc1ccc(CCNC(=O)c2cnc3sc(N4CCCCC4)nn3c2=O)cc1	·	i	i	·	7.0%	i
CCSc1nnc(NC(=O)c2cc(=O)c3cc(C)ccc3o2)s1	·	i	i	·	0.7%	i
Cc1ccc([N+](=O)[O-])c(Oc2ncnc3c2oc2ccccc23)c1	·	i	i	·	26.5%	i
O=C(NC1CCN(Cc2ccccc2)CC1)c1cccc(S(=O)(=O)Nc2cc(C(F)(F)F)ccc2Cl)c1	-10.8%	?	23.1µM*	-1.6%	-9.8%	i
CC(=O)O[C@@H]1[C@@H](O)[C@@H](O)[C@H](Oc2c(-c3ccc(O)cc3)oc3c(CC=C(C)C)c(O)cc(O)c3c2=O)O[C@H]1C	?	i	i	?	?	?
COc1cccc(C(=O)/C(C#N)=N/Nc2cccc(-c3ccnc(C)n3)c2)c1	-28.2%	?	?	25.9µM*	·	?
Cc1occc(=O)c1OC(=O)Nc1ccc(Cl)c(Cl)c1	?	?	?	23.1µM*	-5.4%	?
CN(C)CCNC(=O)C1CCN(Cc2cc3ccccc3n2Cc2ccccc2)CC1	·	i	?	·	22.4µM*	·
SMILES	HT1080 IDH1KD tx	KB-3-1 cytotox	KB-V1 MDR tox	HT1080-NT tox	ATXN2 expr inh	S2 tox
CC(Oc1ccc(Cl)cc1Cl)C(=O)NNC(=O)c1ccncc1 (stereo not given)	-7.2%	i	i	?	5.4%	i
CCCC(=O)Nc1cc(C(=O)NCc2ccccc2)ccc1S(=O)(=O)c1ccc(Cl)cc1	·	i	i	·	4.2%	?
Cc1ccc(-c2cc3nc(C)cc(NCc4ccco4)n3n2)cc1	-16.9%	i	14.6µM*	?	67.7%	i
COc1ccc(-c2sc(NC(C)=O)nc2-c2ccccc2)cc1	-15.2%	?	18.4µM*	-6.6%	-1.0%	i
CN1CCN(C2=Cc3cc(Cl)ccc3Sc3cc(F)ccc32)CC1	?	?	18.4µM*	?	?	?
CCOC(=O)Cc1c(C)nc2c(-c3ccc(Cl)cc3)c(C)[nH]n2c1=O	10µM*	?	?	12.6µM*	?	i
OC[C@H]1O[C@@H](n2cnc3c2NC=NC[C@H]3O)C[C@@H]1O	·	·	·	·	·	i
Cn1c(-c2ccccn2)[n+](C)c2ccccc21	-3.3%	i	i	8.1%	-20.4%[11.3 µM]	i
COc1ccccc1CCNC(=O)C(C)n1nc(C)c2c(C)n(-c3ccccc3)nc2c1=O (stereo not given)	-10.4%	i	i	-5.1%	-29.6%	i
O=C(NCc1ccco1)C1CCN(C(=O)N2CCOc3ccc(Cl)cc32)CC1	·	i	i	·	·	·
COc1ccc(C(=O)C(CCC(CNC(C)(C)C)C(=O)c2ccc(OC)cc2)CNC(C)(C)C)cc1 (stereo not given)	4.61µM*	?	?	?	?	?
